ALDH1A1 block = ALDH1A1 (human) enzyme inhibition; Purified ALDH1A1, NADH fluorescence, propionaldehyde substrate; 220,000 compounds, 7.3% hits; Potency, µM (top dose mostly 75.3 µM), without a hit: at the top dose activity, negative = inhibition, usual class: inhibitors; P00352; active = well fitted inhibition curve with a large enough effect, not every such curve was filed as active; inconclusive = small, poorly fitted or top-dose-only effect, or another doubt; inactive = no such curve, though single readings can be large or run the other way;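 note: potency is the fitted concentration of half-maximal effect; plate controls were no enzyme wells and a reference inhibitor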
Target sequence (P00352 whole entry, looked up): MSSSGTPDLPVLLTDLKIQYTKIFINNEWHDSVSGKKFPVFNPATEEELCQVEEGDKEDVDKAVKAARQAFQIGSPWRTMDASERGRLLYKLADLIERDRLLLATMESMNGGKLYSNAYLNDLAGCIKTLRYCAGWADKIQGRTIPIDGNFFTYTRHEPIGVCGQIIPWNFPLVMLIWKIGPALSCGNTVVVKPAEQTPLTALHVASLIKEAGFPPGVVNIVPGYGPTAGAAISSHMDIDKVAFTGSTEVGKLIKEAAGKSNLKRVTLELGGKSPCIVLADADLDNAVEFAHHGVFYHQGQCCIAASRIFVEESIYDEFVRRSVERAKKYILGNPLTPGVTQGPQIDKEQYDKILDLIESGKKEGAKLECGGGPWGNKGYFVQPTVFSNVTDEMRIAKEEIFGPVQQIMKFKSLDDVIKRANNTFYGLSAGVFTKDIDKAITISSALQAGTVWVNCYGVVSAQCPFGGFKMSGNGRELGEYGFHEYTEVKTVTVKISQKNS
IMPase Li cell = membrane-permeable IMPase blocker, potentiated with lithium. CHO-M1 cells, IP1 TR-FRET (IP-One), carbachol + lithium. Potency, µM (doses to about 59.4 µM), for the others: at the top dose activity, negative = IMPase inhibition, usual class: inhibitors. 210,000 compounds, 0.35% hits;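 note: IP1 builds up when IMPase is blocked and the TR-FRET signal falls; potency is the fitted concentration of half-maximal effect; plate controls were basal vehicle for no effect and high inhibitor control for full effect; nearly all actives have a fitted effect of over 50% in size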
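CHO cells stably expressing M1 receptor (2000/well, cultured 16–30 h) treated 30 min at 37C with compound plus low lithium. Cytosolic IP1 by TR-FRET (665/620 ratio and 620 channel) after 10 min lysis; AC50 by Hill fit.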
IMPase cell inh = IMPase inhibition in cells | AID 901 | 120,000 tested, under 10 active | CHO-M1 cells, IP1 accumulation, HTRF TR-FRET ratio | inhibition (IP1 accumulation), % at 46.1 µM; active = well fitted curve in the direction sought with a large enough effect in the signal ratio, not every such curve was filed as active; inconclusive = small, poorly fitted or top-dose-only effect, or a change in a side signal; inactive = no such curve, though single readings can be large or run the other way; the % refers to the signal ratio;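 note: cells stimulated with carbachol in lithium chloride buffer; plate controls were DMSO basal wells for no effect and reference inhibitor wells for full effect; higher means more IMPase inhibition seen as more IP1 and lower FRET ratio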
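Elevated IP1 in lysates lowers TR-FRET signal (665/620 ratio and 620 channel reported). Cells were CHO-M1, given carbachol (50 uM as added) plus 50mM LiCl, pH 7.4, 30 min, 37C; compounds titrated up to 46 uM; AC50 by Hill equation.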
HPGD inh = inhibitors of human 15-hydroxyprostaglandin dehydrogenase (HPGD). P15428. purified HPGD, NADH fluorescence kinetic, PGE2 substrate. Potency, µM, inactives show top-dose activity change, negative = inhibition, actives largely listed as inhibitors. 150,000 compounds, 4.3% hits. AID 894; active = well fitted inhibition curve with a large enough effect, not every such curve was filed as active; inconclusive = small, poorly fitted or top-dose-only effect, or another doubt; inactive = no such curve, though single readings can be large or run the other way; note: potency is the fitted concentration of half-maximal effect; % is set by controls: 0 for no effect and ±100 for the full control effect
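NADH formation kinetics: reaction with 30 uM PGE2 and 1 mM NAD+ (final), 20 nM enzyme, Tris-HCl pH 8 with Tween 20, after 15 min compound preincubation at room temperature. Fluorescence change, last versus first of five reads.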
HTT ATP protect = protects HTT-Q103 PC12 cells, measured by ATP; PC12 HTT-Q103 induced, cytoprotection, ATP luminescence, 40 h; 230,000 compounds, 0.14% hits; Potency, µM (doses to about 56.4 µM), inactives show cytoprotection (ATP increase), usual class: activators; note: potency is the fitted concentration of half-maximal effect; % of control where 0% means no effect; nearly all actives have a fitted effect of over 45% in size
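Readout: ATPlite luminescence (ATP level). Model: stable PC12, inducible Htt exon1 Q103-GFP. Inducer: tebufenozide, 100 nM final. Compounds: dose series. No G418 in medium.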
HTT aggregate = mutant huntingtin aggregation inhibition. PC12 HttQ103-GFP aggregates, Acumen cytometry, 40 h. Potency, µM (doses to about 46.1 µM), inactives show at the highest dose activity change, negative = inhibition, usual class: inhibitors. 220,000 compounds, 1.1% hits; note: potency is the fitted concentration of half-maximal effect; % is set by controls: 0 for no effect and ±100 for the full control effect; nearly all actives have a fitted effect of over 60% in size
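PC12/HTTQ103-GFP, ecdysone-inducible; teb 100 nM; cpd qHTS titration; GFP aggregates read on laser cytometer, Ex 488/Em 500-530 nm.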
* hit, by the source's call; u = inconclusive; x = not tested or not shown; [ ] = dose if it differs, or a comment. In the library only some 9.4% were active in any assay of this set; here they are far more common. Unless noted, calls come from the whole dose curve; as a rule, active = well fitted curve in the direction sought with a large enough effect; inconclusive = small, poorly fitted or top-dose-only effect, or another doubt; inactive = no such curve, though single readings can be large; an effect the other way counts as inactive or inconclusive.

SMILES	ALDH1A1 block	IMPase Li cell	IMPase cell inh	HPGD inh	HTT ATP protect	HTT aggregate
C=C(NCc1ccccc1)c1ccccc1O	x	x	x	x	-6.8%	2.0%
O=C(O)CCC(=O)Nc1ccc(C(=O)OC2CCCCC2)cc1	-11.9%	16.8%[38.3 µM]	0.4	-24.1%	-21.0%	2.6%
COc1ccc(N2CCCn3c2nc2c3c(=O)n(Cc3ccccc3F)c(=O)n2C)cc1	8.91µM*	-13.5%[38.3 µM]	4.3	-5.6%	-20.2%[0.074 µM]	-4.5%
O=C(CCn1c(=O)c2ccccc2n(CC(=O)Nc2cccc(F)c2)c1=O)NCCc1ccccc1	x	x	-3.0	x	x	x
CC1CN(S(=O)(=O)c2ccc(C(=O)Nc3nnc(-c4ccco4)o3)cc2)CC(C)O1 (configuration not stated)	-6.4%	2.0%	x	x	-76.2%	u
CC1(C)CC(=O)C2=C(C1)NC(SCC(N)=O)=C(C#N)C21CCCCC1	u	6.3%[38.3 µM]	1.2	-20.0%	-19.9%	-0.1%
CC(C)=CCC/C(C)=C/C=O	u	14.6%	x	-11.2%	-9.7%	x
CC(=O)NC(=S)Nc1sc2c(c1C#N)CCCCC2	1.41µM*	x	-3.9	x	-17.9%[10 µM]	23.7%
CC1=NN(C(N)=S)C(=O)C1N=Nc1ccccc1C (configuration not stated)	5.01µM*	13.3%	u	-26.3%	19.2%[10 µM]	-13.6%
NC(=O)CNC(=O)[C@@H]1CC2(CC(c3cccc([N+](=O)[O-])c3)=NO2)CN1C(=O)c1ccccc1 (some centres not stated)	1µM*	-11.8%[38.3 µM]	3.0	-11.4%	-5.4%	6.8%
C=CCSC1=C(C#N)C(c2ccccc2Cl)C(C(=O)c2cccs2)C(O)(C(F)(F)F)N1 (configuration not stated)	14.1µM*	17.0%	x	-9.3%	21.3%[10 µM]	17.1%
COc1cccc(NC(=O)CC2SC(=Nc3ccccc3)NC2=O)c1 (configuration not stated)	-11.2%	0.7%[38.3 µM]	4.5	-11.4%	18.9%	-8.7%[9.22 µM]
CC(=O)N1CCC2(CCN(Cc3ccccc3)CC2)CC1	2.8%	14.8%	x	0.4%	1.9%	x
Fc1ccccc1CSc1nc2ccccc2[nH]1	12.6µM*	28.4%[38.3 µM]	2.8	20µM*	-16.6%[10 µM]	11.8%
O=C(CSc1ccc(-c2ccco2)nn1)c1ccc(F)cc1	3.16µM*	8.0%	1.8	u	1.1%[10 µM]	u
CCN(CC)CCN1C(=O)C(O)=C(C(=O)c2cc3ccccc3o2)C1c1cccnc1 (configuration not stated)	-7.9%	10µM*	u	-6.8%	-14.2%	0.0%
Cc1ccccc1Nc1nc(-c2sc(NC(=O)c3ccccc3)nc2C)cs1	20µM*	9.6%[38.3 µM]	-6.0	u	-32.0%	1.4%
Cn1c(NCc2ccccc2O)nc2ccccc21	u	1.1%[38.3 µM]	0.6	-17.2%	-12.5%	-3.7%
COC(=O)c1c(NC(=O)CN2CCN(c3ccccc3Cl)CC2)sc(C)c1C	3.55µM*	14.4%	-9.8	-23.4%	-3.6%[10 µM]	-13.5%
C/C=C/c1ccc(OCCCn2cncn2)c(OC)c1	-7.0%	20.4%[38.3 µM]	-12.5	-10.6%	1.0%	2.1%
Fc1cccc(Cl)c1CSc1nnnn1-c1ccc2c(c1)OCO2	14.1µM*	-6.1%[38.3 µM]	-2.1	-15.7%	-9.9%	-31.6%
COc1ccc2c(c1)Cc1cc(N=[N+]([O-])c3ccc4c(c3)Cc3cc(OC)ccc3-4)ccc1-2	u	3.8%	x	-11.2%	-13.3%[10 µM]	x
CN(Cc1ccccc1)C(=O)c1nc2ccccn2c1CNCCOc1cccnc1	25.1µM*	19.7%	x	x	-4.5%[10 µM]	-3.0%[9.22 µM]
COC(=O)C1=C(C(=O)OC)[C@@H]2N(C)c3ccccc3[C@@]23C[C@@H](C(=O)OC)N(S(=O)(=O)c2ccc(C)cc2)C3=N1	15.2%[13.5 µM]	6.1%	x	-1.9%	-3.1%[10 µM]	x
O=C(CCc1ccccc1)NNC(=O)Cc1ccc(Cl)cc1	-3.0%	0.3%	x	x	-10.9%	-31.3%
O=C(C1=C(O)C(=O)N(CCCN2CCOCC2)C1c1ccccn1)c1cc2ccccc2o1 (configuration not stated)	u	11.2µM*	u	-6.9%	-12.1%	-17.5%
Cc1ccc(N(CC(O)COCc2ccco2)S(=O)(=O)c2ccc(C)cc2)cc1 (configuration not stated)	3.16µM*	34.2%[38.3 µM]	-1.8	-19.6%	2.0%[10 µM]	u
CN(C)CCN1CC(O)=C(c2nc3ccccc3s2)C1=N	x	x	x	x	21.7%[10 µM]	3.1%[9.22 µM]
